Records with an inconclusive call do not appear. Active and inactive are the calls of the source. Calls follow the shape of the dose curve; as a rule, active = well fitted inhibition curve with a large enough effect; inconclusive = small, poorly fitted or top-dose-only effect; inactive = flat fitted curve, though single readings scatter.
system: CRL-7250; assay: qHTS assay to identify novel small-molecules to repurpose for Merkel cell carcinoma treatment (AID 1296009); settings: MCC and control cell lines, CellTiter-Glo viability, 72 h; series mostly up to 92 µM; activity change, negative = cytotoxicity: at the top concentration; also: nearly all actives have a fitted effect of over 60% in size
Procedure, shortened: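 Cells were treated for 72 hr at 37 degree celsius with compounds in 8- or 11-point dose response. Viability was read by CellTiter-Glo luminescence, normalized to no-cell (cytotoxicity) and DMSO controls.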

| SMILES | outcome |
| --- | --- |
| CC(=O)OCC1(O)CCC2C(COC3OC(CO)C(O)C(O)C3OC(=O)/C=C/c3ccc(O)cc3)=COC(OC(=O)CC(C)C)C21 (stereo not given) | inactive [at 17.4 µM] |
| CCC(C)/C=C(C)/C=C/C1=CC2=CC(=O)C(C)(O)C(OC(C)=O)C2CO1 (stereo not given) | inactive |
| CC(=O)[C@H]1CC[C@H]2[C@@H]3CC=C4C[C@@H](OS(=O)(=O)O)CC[C@]4(C)[C@H]3CC[C@]12C | inactive |
| C[C@]12CCC(=O)C=C1[C@@H](O)C[C@@H]1[C@@H]2[C@@H](O)C[C@@]2(C)[C@H]1CC[C@]2(O)C(=O)CO | inactive |
| CC(=O)c1c(C)cc(O[C@@H]2O[C@H](CO)[C@@H](O)[C@H](O)[C@H]2O)cc1O | inactive |
| Cn1ccnc1CCOC(c1cc2nccc(C(=O)O)c2[nH]1)c1ccccc1Cl (stereo not given) | inactive |
| CC1=C(CC(=O)O)c2cc(F)ccc2C1=Cc1ccc(S(C)(=O)=O)cc1 | inactive |
| CC1CCC2(C)CCC3(C)C(=CCC4C5(C)CCC(O)C(C)(C(=O)O)C5CCC43C)C2C1C (stereo not given) | inactive [at 17.4 µM] |
| COc1cc([C@@H](O[C@@H]2O[C@H](CO)[C@@H](O)[C@H](O)[C@H]2O)[C@@H]2CO[C@H](c3ccc(O)c(OC)c3)[C@H]2CO)ccc1O | inactive [at 17.4 µM] |
| C[C@@H](CC[C@@H]1[C@@]2(C)CCCC(C)(C)C2CC[C@@]1(C)O)CC(=O)O (stereo not given in full) | inactive |
| COC(=O)[C@@]1(O)C=CC[C@@H]2[C@@]3(C)C[C@@H](c4ccoc4)OC(=O)[C@H]3CC[C@]21C | inactive |
| CC1(C(=O)O)CCCC2(C)C3CCC4CC3(CCC12)CC4C(=O)O (stereo not given) | inactive |
| O=C(O)CCc1cccc(O[C@@H]2O[C@H](CO)[C@@H](O)[C@H](O)[C@H]2O)c1O | inactive |
| C=C1CC2C3(C)C(O)CC(=O)C(C)(C)C3C(O)C(OC(C)=O)C2(C)C2C(=O)OC(C)(C(=O)OC)C(=O)C12C (stereo not given) | inactive [at 17.4 µM] |
| CC(=O)c1ccc(O[C@@H]2O[C@H](CO[C@@H]3OC[C@@H](O)[C@H](O)[C@H]3O)[C@@H](O)[C@H](O)[C@H]2O)cc1 | inactive [at 17.4 µM] |
| C[C@H]1CC[C@@H]2N(C1)C[C@@H]1[C@H]([C@@H](O)[C@H](O)[C@]3(O)[C@H]1C[C@@]14OC5(O)[C@@H](C[C@@H](O)[C@@H]31)[C@]4(C)CC[C@@H]5O)[C@]2(C)O | inactive [at 17.4 µM] |
| O=C(O)/C=C/c1ccc(O)c(O[C@@H]2O[C@H](CO)[C@@H](O)[C@H](O)[C@H]2O)c1 | inactive |
| CC[C@H](NC(=O)c1c(O)c(-c2ccccc2)nc2ccccc12)c1ccccc1 | inactive |
| CC(=O)O[C@H]1C[C@@]2(C)[C@@H](C[C@@H](O)[C@H]3[C@@]4(C)CC[C@@H](O)[C@@H](C)[C@@H]4CC[C@@]32C)/C1=C(\CCC=C(C)C)C(=O)O | inactive |
| O=C1NC(Cc2c[nH]c3ccccc23)C(=O)NC1Cc1cnc[nH]1 (stereo not given) | inactive |

| SMILES | outcome |
| --- | --- |
| Cc1ccnn1-c1ccc(C(=O)N2CCN(S(=O)(=O)c3ccc(Cl)c(C(F)(F)F)c3)CC2)cc1 | inactive |
| CC(C)(O)c1ccc2c(c1)ncn2-c1cccc(-c2ccccc2C#N)c1 | inactive |
| CC(C)(O)C1=CCC23COC(C2)C(O)(C(=O)O)CCC13 (stereo not given) | inactive |
| NC(=O)c1ccc(F)c2c1C[C@@H](N(C1CCC1)C1CCC1)CO2 | inactive |
| O=C1NC(Cc2ccccc2)C(=O)N2CCCC12 (stereo not given) | inactive |
| Cc1ccc(-c2ccc3c(ccc4sc5c(c43)NC[C@@H](C)NC5=O)n2)cn1 | inactive |
| Cc1occc(=O)c1O[C@@H]1O[C@H](COC(=O)CC(C)(O)CC(=O)O)[C@@H](O)[C@H](O)[C@H]1O (stereo not given in full) | inactive [at 17.4 µM] |
| C/C=C(/C)C(=O)O[C@H]1C[C@]2(C)O[C@@H]2[C@@H](OC(C)=O)[C@@]2(C)CC[C@@](O)(C(C)C)[C@H]12 | inactive |
| CC1=C2C(=O)C=C(CO[C@@H]3O[C@H](CO)[C@@H](O)[C@H](O)[C@H]3O)[C@@H]2[C@H]2OC(=O)[C@H](C)[C@@H]2[C@@H](O)C1 | inactive [at 17.4 µM] |
| O=C(O)c1cccc(C(=O)CCC2OC(n3cnc4c(=O)[nH]cnc43)C(O)C2O)c1 (stereo not given) | inactive [at 17.4 µM] |
| C/C=C/C=C/C(CC(=O)O)Nc1ccc(C=O)cc1 (stereo not given) | inactive |
| CC1=C2CC(=O)C(C)CC/C=C(\C)CC2OC1=O (stereo not given) | inactive |
| C[C@@H]1O[C@@H](O[C@@H]2[C@@H](O)[C@H](O[C@H]3CC[C@@]4(C)C(CC[C@]5(C)C4CC=C4[C@@H]6CC(C)(C)CC[C@]6(C(=O)O[C@@H]6O[C@H](CO)[C@@H](O)[C@H](O)[C@H]6O)CC[C@]45C)C3(C)C)O[C@H](C(=O)O)[C@H]2O)[C@H](O)[C@H](O)[C@H]1O (stereo not given in full) | inactive [at 9.27 µM] |
| Cn1c2ccc(F)cc2c2c(C(=O)N3CCCC3)cn(-c3ccccc3)c(=O)c21 | inactive |
| O=C(/C=C/c1ccc(O)cc1)OC[C@H]1O[C@@H](O/C(=C\c2ccccc2)C(=O)O)[C@H](O)[C@@H](O)[C@@H]1O | inactive [at 17.4 µM] |
| CC(C)=C[C@@H]1[C@H](CO[C@@H]2O[C@H](CO)[C@@H](O)[C@H](O)[C@H]2O)C1(C)C | inactive |
| CC(C)(O)C1CCC(C)(C2CCC3(C)C4CCC5C(C)(C(=O)OC6OC(CO)C(O)C(O)C6O)C(O)CC(O)C56CC46CCC23C)O1 (stereo not given) | inactive [at 17.4 µM] |
| COC(=O)C(CC1CCCC1)c1ccc(S(C)(=O)=O)cc1 (stereo not given) | inactive |
| COc1cccc2c1CCC[C@H]2CN(C)CCc1ccc2ccoc2c1 | inactive |
| Cc1c(NC(=O)N2CCOCC2)ccc2c1c1ccccc1n2C(C)C | inactive |

— PubChem BioAssay (NCATS)
